# Sampled rows, rich in hits. Any-hit rate of the full collection: about 10%.
# FLuc inh: inhibitors of firefly (Photinus pyralis) luciferase; Potency, µM (series often up to 115 µM), usual class: inhibitors; purified P. pyralis luciferase, luminescence, biochemical; 2.5% of 76,000 active; note: nearly all actives have a fitted effect of over 65% in size
# Target sequence (P08659 whole entry, looked up): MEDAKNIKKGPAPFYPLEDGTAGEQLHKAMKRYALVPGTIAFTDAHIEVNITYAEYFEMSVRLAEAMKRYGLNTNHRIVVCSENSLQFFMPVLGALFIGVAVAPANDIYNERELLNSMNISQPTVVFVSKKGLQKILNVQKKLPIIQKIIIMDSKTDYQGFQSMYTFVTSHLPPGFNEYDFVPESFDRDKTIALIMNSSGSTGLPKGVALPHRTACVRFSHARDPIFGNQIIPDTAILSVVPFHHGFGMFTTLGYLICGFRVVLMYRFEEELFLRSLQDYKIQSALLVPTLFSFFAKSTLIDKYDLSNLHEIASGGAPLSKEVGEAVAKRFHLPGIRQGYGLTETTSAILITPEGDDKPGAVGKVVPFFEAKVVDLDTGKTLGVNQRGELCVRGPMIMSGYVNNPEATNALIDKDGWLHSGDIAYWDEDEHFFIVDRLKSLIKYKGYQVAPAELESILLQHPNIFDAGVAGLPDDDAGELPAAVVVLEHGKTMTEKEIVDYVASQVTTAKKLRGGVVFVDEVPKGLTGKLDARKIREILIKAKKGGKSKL
#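 Inhibitors were tested against purified firefly luciferase in a biochemical, low-substrate format (both substrates at 10uM) and luminescence measured with a CCD imager.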
# HEK cytotox: kills HEK 293 cells. HEK 293 viability, ATP luminescence (CellTiter-Glo), 48-72 h. Potency, µM (titrated, usually from 115 µM), hits mostly inhibitors. 6.6% of 94,000 active. AID 1345083; note: nearly all actives have a fitted effect of over 60% in size
#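 Cytotoxicity was scored by loss of ATP-coupled luminescence (CellTiter-Glo) in HEK 293 cells. Compound treatment ran 48 or 72 hr at 37 degree Celsius, 5% CO2, 95% humidity.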
# NPR1 antag: antagonists of human natriuretic peptide receptor Npr1 | P16066 | HEK293 hNpr1 GloSensor cGMP, ANP-stimulated luminescence | Potency, µM (top dose mostly 46.3 µM), usual class: inhibitors | 1.6% of 76,000 active; calls by dose curve; note: nearly all actives have a fitted effect of over 60% in size
#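 HEK293 cells stably expressing human Npr1 and cGMP GloSensor pGS-40F, loaded 2 h with 2% GloSensor reagent, given compound 30 min at room temperature. Luminescence read before and 20 min after 0.1 nM hNppA.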
# GPT2 inh: blocks human glutamate pyruvate transaminase 2; Potency, µM (doses to about 57.7 µM), actives largely listed as inhibitors; AID 1671188; Recombinant GPT2, coupled pyruvate oxidase/HRP Amplex Red fluorescence; Q8TD30; 0.25% of 100,000 active; note: nearly all actives have a fitted effect of over 60% in size
#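 Recombinant GPT2 (10ng/uL) with 250uM a-KG and 2mM L-alanine, 30 min at room temperature, in HEPES pH 7.5 buffer. Pyruvate detected by pyruvate oxidase/HRP/Amplex Red fluorescence after 30 min in the dark; AOA (50uM) as positive control.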
# NIH3T3 tox: cytotoxic compounds in NIH 3T3 cells; NIH 3T3 viability, CellTiter-Glo ATP luminescence, 48-72 h; Potency, µM (doses to about 96.7 µM), hits mostly inhibitors; 4.3% of 94,000 active; AID 1345082; note: nearly all actives have a fitted effect of over 55% in size
#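 First NIH 3T3 cells are plated at 400 cells/well; next compound is pinned in; then plates incubate 48 or 72 hr at 37 °C; finally CellTiter-Glo is added and luminescence read after 10 min.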
# A number is an active result; n = inactive; u = inconclusive; x = no result shown. Unless noted, calls come from the whole dose curve; as a rule, active = well fitted curve in the direction sought with a large enough effect; inconclusive = small, poorly fitted or top-dose-only effect, or another doubt; inactive = no such curve, though single readings can be large; an effect the other way counts as inactive or inconclusive.
SMILES,FLuc inh,HEK cytotox,NPR1 antag,GPT2 inh,NIH3T3 tox
Cc1cc(OC2CN(C(=O)c3ccccn3)C2)ccc1F,u,79.4µM,n,n,u
CC[C@@]1(O)CCN(C(=O)c2cccnc2N(C)C2CCCCC2)C[C@H]1O,n,n,n,n,n
FC(F)(F)c1ccc(CN2CCNc3cc(Nc4cccnc4)ncc3C2)cc1,n,31.6µM,u,u,u
Cc1ccc2c(n1)N(C)[C@H](CO)CCN(CC1CCCCC1)C2,n,45µM,n,n,u
Cc1cc(C)cc(-c2ccc(CN3CCCC(N[S+](=O)([O-])c4cccs4)C3)cc2)c1 (configuration not stated),x,35µM,x,n,32µM
CCN(CC)C(=O)CCC1CCN(C(=O)c2ccccc2F)CC1,35µM,n,n,n,n
COc1ccc(CNC(=O)c2cc(-c3ccc(F)cc3)nc3c2cnn3C)cc1,x,45µM,x,x,40µM
CN(C)c1cccc(-c2cnc(NC(=O)c3ccncc3)c3c2CCO3)c1,n,u,n,n,n
CCN1CCN(c2ccc3nnc(C4CCC4)n3n2)CC1,n,n,n,n,n
O=C(CCC1CCN(C(=O)c2ccccc2Cl)CC1)NC1CC1,n,n,n,n,n
Cc1cccc([S+](=O)([O-])N2CCC3(CC2)OCCN(Cc2ccccc2)C3=O)c1,n,n,n,n,u
O=C(NC1CCC(O)CC1)c1ccc(-c2ncc3cnc(-c4cccc(F)c4)cn23)cc1 (configuration not stated),n,71µM,n,n,n
COC(=O)N1CCc2nc(C)nc(-c3ccc(Cl)cc3)c2CC1,n,n,n,n,n
O=C(Nc1ccc(C(F)(F)F)cc1)N[C@H]1[C@H](O)[C@H](O)C[C@@H]1c1ccccc1,n,u,n,n,79µM
Cc1cccc(-c2cccc(CN3CCC(NC(=O)c4ccc(Cl)nc4)CC3)c2)c1,x,14µM,x,n,18µM
CC(C)C(=O)N1CCC2(CC1)OC(=O)N(Cc1ncccn1)C2(C)c1ccccc1 (configuration not stated),n,n,n,n,89µM
O=C(NCc1ccccc1)c1cnc2n1CCN(Cc1ccc(F)cc1)CC2,n,28µM,n,n,u
O=C(NC1CCCC1)C1CCCN1C(=O)c1cccc(-c2cccnc2)c1 (configuration not stated),x,n,x,x,n
COc1cccc(-c2cccc(C(=O)N3CCN(C(=O)c4ccc(F)cc4)CC3)c2)c1,x,28.2µM,x,n,u
Cc1ccccc1Oc1c(CCC(=O)NC2CC2)c(C)nn1-c1ccc(F)cc1,n,u,n,n,u
CCOC(=O)c1nn(Cc2ccc(OC)cc2)c2c1CN(C(=O)c1ccc3nc[nH]c3c1)CC2,n,n,n,n,n
CC1=C[C@@H](CNC(=O)C2CCCCC2)[C@H](C(C)C)C[C@H]1Cc1nc2ccccc2n1C,n,32µM,u,u,32µM
COC(=O)[C@@H]1Cc2c([nH]c3ccccc23)[C@H]2C[C@@H](NCCO)C[C@@H](c3ccccc3)N21,u,40µM,n,n,32µM
Fc1ccc(-c2noc([C@@H]3Cc4nc[nH]c4CN3Cc3cc4ccccc4o3)n2)cc1Cl,u,u,n,n,u
Cc1ccc2nc([C@H]3CCN(C4CCC4)C3)[nH]c2c1,u,u,u,n,u
CCC1Oc2ccc(NC(=O)COc3ccccc3)cc2CN(Cc2cccc(OC)c2)C1=O (configuration not stated),n,45µM,n,n,u
Cn1nccc1C(=O)NCCc1noc(C2CC2)n1,n,n,n,n,n
COc1ccccc1-c1ccc2c(n1)CN(Cc1ccccc1C)C(=O)CO2,n,u,n,n,n
CC1=C[C@@H](CNS(=O)(=O)c2ccc(C#N)cc2)[C@H](C(C)C)C[C@H]1Cc1nnc(-c2ccncc2)o1,n,u,n,n,u

# Screening data from PubChem BioAssay.
